# Test results from PubChem BioAssay (Tox21).
# Values joined by “and” are separate entries in the source; they are usually repeats but may differ in a detail not shown here. Equal values may be shown once. Inconclusive results are not listed. A call without a number means that no potency is given here. Values without a mark were called inactive. Active and inactive are the calls of the source. Unless noted, calls come from the whole dose curve; as a rule, active = well fitted curve in the direction sought with a large enough effect in the repeat runs; inconclusive = weak or mixed curves; inactive = no such curve, though single readings can be large; an effect the other way counts as inactive or inconclusive.
# Assays:
# [1] = qHTS assay to identify aromatase inhibitors - cell viability counter screen (AID 743084);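 note: cells stimulated with testosterone during compound exposure; nearly all actives have a fitted effect of over 55% in size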; note: potency is the fitted concentration of half-maximal effect
# [2] = target: Aryl hydrocarbon receptor (Homo sapiens) (UniProt P35869); assay: qHTS assay to identify small molecule that activate the aryl hydrocarbon receptor (AhR) signaling pathway (AID 743085); note: nearly all actives have a fitted effect of over 15% in size; note: potency is the fitted concentration of half-maximal effect;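 for activation: HG2L7.5c1 human HepG2 liver cells with stably integrated DRE-driven firefly reporter; series mostly up to about 70 µM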
# Sequence of Aryl hydrocarbon receptor (Homo sapiens) (P35869 whole entry, looked up): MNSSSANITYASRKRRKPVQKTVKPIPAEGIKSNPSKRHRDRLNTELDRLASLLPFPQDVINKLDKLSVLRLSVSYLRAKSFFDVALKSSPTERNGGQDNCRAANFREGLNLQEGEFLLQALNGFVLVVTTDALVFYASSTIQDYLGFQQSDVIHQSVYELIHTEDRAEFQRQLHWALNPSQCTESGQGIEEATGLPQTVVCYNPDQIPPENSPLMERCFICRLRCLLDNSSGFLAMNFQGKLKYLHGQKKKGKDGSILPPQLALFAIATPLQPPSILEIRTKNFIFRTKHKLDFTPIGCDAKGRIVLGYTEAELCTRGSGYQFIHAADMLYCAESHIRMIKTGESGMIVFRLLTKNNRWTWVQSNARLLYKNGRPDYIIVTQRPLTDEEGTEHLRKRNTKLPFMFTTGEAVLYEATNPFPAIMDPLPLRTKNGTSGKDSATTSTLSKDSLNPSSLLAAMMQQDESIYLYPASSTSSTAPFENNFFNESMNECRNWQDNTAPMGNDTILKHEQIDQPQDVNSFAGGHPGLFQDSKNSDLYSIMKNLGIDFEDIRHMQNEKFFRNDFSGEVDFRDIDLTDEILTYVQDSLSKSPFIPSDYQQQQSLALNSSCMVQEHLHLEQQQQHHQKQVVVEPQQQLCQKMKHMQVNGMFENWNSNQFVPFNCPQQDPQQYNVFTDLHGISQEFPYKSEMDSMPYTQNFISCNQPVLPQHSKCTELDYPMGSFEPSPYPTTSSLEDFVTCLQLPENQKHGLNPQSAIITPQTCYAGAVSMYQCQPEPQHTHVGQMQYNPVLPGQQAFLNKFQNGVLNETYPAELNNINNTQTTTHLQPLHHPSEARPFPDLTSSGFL
# Summary of the method: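 Measured in HG2L7.5c1 cells: CellTiter-Fluor signal (30 min incubation, 37C) for viability, then luciferase luminescence (30 min, room temperature). Compound contact time was 24 h at 37C, following a 5 h pre-incubation.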
# [3] = qHTS assay to identify small molecule that activate the aryl hydrocarbon receptor (AhR) signaling pathway - cell viability counter screen (AID 743086); note: nearly all actives have a fitted effect of over 45% in size; note: potency is the fitted concentration of half-maximal effect;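 for viability change, negative = cytotoxic: HepG2 liver cells carrying the AhR DRE luciferase reporter; series mostly up to about 70 µM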
# Summary of the method: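 HepG2-AhR-luc (HG2L7.5c1) cells, 4000/well, treated 24 h at 37 C with compound; viability measured as CellTiter-Fluor fluorescence after 30 min in the same wells as the luciferase read.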
# [4] = target: Peroxisome proliferator-activated receptor gamma (Homo sapiens) (UniProt P37231); assay: qHTS assay to identify small molecule agonists of the peroxisome proliferator-activated receptor gamma (PPARg) signaling pathway (AID 743094; active = well fitted activation curve with a large enough effect in the signal ratio in the repeat runs, not every such curve was filed as active; the % refers to the signal ratio; note: potency is the fitted concentration of half-maximal effect)
# Sequence of Peroxisome proliferator-activated receptor gamma (Homo sapiens) (P37231 whole entry, looked up): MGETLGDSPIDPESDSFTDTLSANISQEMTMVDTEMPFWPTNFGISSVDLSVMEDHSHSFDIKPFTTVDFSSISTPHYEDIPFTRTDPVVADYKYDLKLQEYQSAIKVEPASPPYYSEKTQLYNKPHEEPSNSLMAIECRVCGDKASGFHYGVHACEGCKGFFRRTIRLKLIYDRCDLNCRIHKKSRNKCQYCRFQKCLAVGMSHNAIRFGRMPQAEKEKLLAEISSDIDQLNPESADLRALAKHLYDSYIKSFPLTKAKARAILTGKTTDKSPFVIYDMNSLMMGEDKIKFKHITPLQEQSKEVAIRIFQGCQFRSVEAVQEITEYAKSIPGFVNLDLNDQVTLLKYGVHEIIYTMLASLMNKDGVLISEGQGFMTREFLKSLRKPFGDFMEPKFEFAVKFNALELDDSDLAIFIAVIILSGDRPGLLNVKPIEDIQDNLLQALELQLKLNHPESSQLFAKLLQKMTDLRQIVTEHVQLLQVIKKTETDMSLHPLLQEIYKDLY
# Summary of the method: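 Cell-based bla reporter, HEK293H background, PPARg-driven UAS. Pre-incubation 5 h, 37C, 5% CO2. Compound 17 h, 37C. Substrate 1 h RT; fluorescence.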
# [5] = qHTS assay to identify small molecule antagonists of the peroxisome proliferator-activated receptor gamma (PPARg) signaling pathway - cell viability counter screen (AID 743194); note: nearly all actives have a fitted effect of over 55% in size; note: potency is the fitted concentration of half-maximal effect
# Summary of the method: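 Cytotoxicity counter screen in PPARg-bla HEK293H cells, same wells as reporter assay. Compounds plus 50 nM rosiglitazone (final) for 17 h at 37 C, then viability read by CellTiter-Glo luminescence.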
# [6] = qHTS assay for small molecule agonists of the antioxidant response element (ARE) signaling pathway (AID 743202; active = well fitted activation curve with a large enough effect in the signal ratio in the repeat runs, not every such curve was filed as active; the % refers to the signal ratio; note: potency is the fitted concentration of half-maximal effect)
# Summary of the method: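 HepG2 ARE-bla cells; 16 h treatment at 37 C; FRET-based beta-lactamase fluorescence read after 2 h substrate incubation at room temperature.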
# [7] = qHTS assay for small molecule agonists of the antioxidant response element (ARE) signaling pathway - cell viability counter screen (AID 743203; calls by dose curve; note: nearly all actives have a fitted effect of over 55% in size; note: potency is the fitted concentration of half-maximal effect)
# Summary of the method: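 Measured in the same wells as the beta-lactamase ARE reporter, this read-out is CellTiter-Glo luminescence from HepG2 ARE-bla cells given compounds for 16 hrs.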
# [8] = qHTS assay for small molecule activators of the heat shock response signaling pathway - cell viability counter screen (AID 743209); note: nearly all actives have a fitted effect of over 50% in size; note: potency is the fitted concentration of half-maximal effect
# Summary of the method: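 Same-well multiplex: after 2.5 h room-temperature incubation with LiveBLAzer B/G substrate and fluorescence reading, CellTiter-Glo reagent was added to HSE-bla HeLa cells that had received compound for 5 h at 37 C; luminescence read after 30 min.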
# [9] = qHTS assay for small molecule activators of the heat shock response signaling pathway (AID 743210; active = well fitted activation curve with a large enough effect in the signal ratio in the repeat runs, with a control signal flat, not every such curve was filed as active; the % refers to the signal ratio;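 note: HeLa cells with beta-lactamase reporter driven by heat shock elements; series mostly up to about 63 µM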)
# Summary of the method: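 Following overnight attachment, HSE-bla HeLa cells received test compounds for 5 h at 37 C; beta-lactamase activity was then detected via FRET substrate fluorescence.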
# [10] = target: Peroxisome proliferator-activated receptor gamma (Homo sapiens) (UniProt P37231); assay: qHTS assay to identify small molecule antagonists of the peroxisome proliferator-activated receptor gamma (PPARg) signaling pathway (AID 743191; calls by dose curve; note: series mostly up to about 63 µM; nearly all actives have a fitted effect of over 30% in size)
# Summary of the method: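 GeneBLAzer PPARg UAS-bla HEK293H cells, 5 h post-plating, exposed to compounds 17 h at 37C. LiveBLAzer B/G FRET substrate added for 1 h at room temperature; beta-lactamase reporter read by fluorescence intensity.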
compound,measurement,setting,value
CC(=O)Oc1cc2c(s1)CCN(C(C(=O)C1CC1)c1ccccc1F)C2 (stereo unspecified),Potency,[1],inactive
same,Potency,[2],inactive
same,Potency,[3],inactive
same,Potency,[4],inactive
same,Potency,[5],inactive
same,Potency,[6],inactive
same,Potency,[7],inactive
same,Potency,[8],inactive
same,Potency,[9],inactive
CC(C)CCOC(=O)/C=C/c1ccccc1,Potency,[1],inactive
same,Potency,[2],inactive
same,Potency,[3],inactive
same,Potency,[4],inactive
same,Potency,[5],inactive
same,Potency,[7],inactive
same,Potency,[8],inactive
same,Potency,[9],inactive
COC(=O)c1ccccc1C,Potency,[1],inactive
same,Potency,[2],inactive
same,Potency,[3],inactive
same,Potency,[4],inactive
same,Potency,[10],inactive
same,Potency,[6],inactive
same,Potency,[7],inactive
same,Potency,[8],inactive
same,Potency,[9],inactive
Clc1ccnc(Cl)n1,Potency,[1],inactive
same,Potency,[2],inactive
same,Potency,[3],inactive
same,Potency,[4],inactive
same,Potency,[10],inactive
same,Potency,[6],inactive
same,Potency,[7],inactive
same,Potency,[8],inactive
same,Potency,[9],inactive
COC(=O)c1ccccc1OC,Potency,[1],inactive
same,Potency,[2],inactive
same,Potency,[3],inactive
same,Potency,[4],inactive
same,Potency,[5],inactive
same,Potency,[6],inactive
same,Potency,[7],inactive
same,Potency,[8],inactive
CN(C)c1ccc(C(=C2C=CC(=[N+](C)C)C=C2)c2ccc(N(C)C)cc2)cc1,Potency,[1],10.6 µM (active) and 3.05 µM (active) and 7.7 µM (active)
same,Potency,[2],2.42 µM (active)
same,Potency,[3],9.44 µM (active) and 19.2 µM (active) and 24.3 µM (active)
same,Potency,[4],8.49 µM (active)
same,Potency,[5],1.94 µM (active) and 1.95 µM (active) and 5.96 µM (active)
same,Potency,[7],9.64 µM (active) and 10.9 µM (active) and 11.9 µM (active)
same,Potency,[8],1.73 µM (active) and 4.36 µM (active) and 6.68 µM (active)
Cc1cc(C(C)(C)C)c(O)c(C)c1Cn1c(=O)n(Cc2c(C)cc(C(C)(C)C)c(O)c2C)c(=O)n(Cc2c(C)cc(C(C)(C)C)c(O)c2C)c1=O,Potency,[1],inactive
same,Potency,[2],inactive
same,Potency,[3],inactive
same,Potency,[4],inactive
same,Potency,[5],inactive
same,Potency,[6],inactive
same,Potency,[7],inactive
Nc1nc(-c2ccccc2)cs1,Potency,[1],inactive
same,Potency,[2],24.3 µM (active)
same,Potency,[3],inactive
same,Potency,[4],inactive
same,Potency,[5],inactive
same,Potency,[7],inactive
same,Potency,[8],inactive
Nc1ccc(C(=O)O)c(O)c1,Potency,[1],inactive
same,Potency,[2],inactive
same,Potency,[3],inactive
same,Potency,[4],inactive
same,Potency,[5],inactive
same,Potency,[6],inactive
same,Potency,[7],inactive
same,Potency,[8],inactive
same,Potency,[9],inactive
Cc1cccc(C(=O)O)c1O,Potency,[1],inactive
same,Potency,[2],inactive
same,Potency,[3],inactive
same,Potency,[4],inactive
same,Potency,[5],inactive
same,Potency,[7],inactive
C[C@H]1NCc2cc(-c3ccc4c(=O)c(C(=O)O)cn(C5CC5)c4c3OC(F)F)ccc21,Potency,[1],inactive
same,Potency,[2],inactive
same,Potency,[3],inactive
same,Potency,[4],inactive
same,Potency,[5],inactive
same,Potency,[6],inactive
same,Potency,[7],inactive
CC(C)OC(=O)C(O)(CC(=O)O)CC(=O)O,Potency,[1],inactive
same,Potency,[2],inactive
same,Potency,[3],inactive
same,Potency,[4],inactive
same,Potency,[10],inactive
same,Potency,[6],inactive
same,Potency,[9],inactive
CN1CCN2c3ccccc3Cc3ccccc3C2C1 (stereo unspecified),Potency,[1],inactive
same,Potency,[2],inactive
same,Potency,[3],inactive
same,Potency,[4],inactive
same,Potency,[5],inactive
same,Potency,[7],inactive
same,Potency,[8],inactive
same,Potency,[9],inactive
CCCCN(CCCC)CC(O)c1cc(Cl)cc2c1-c1ccc(Cl)cc1/C2=C/c1ccc(Cl)cc1 (stereo unspecified),Potency,[1],inactive
same,Potency,[2],26.6 µM (active)
same,Potency,[3],inactive
same,Potency,[4],inactive
same,Potency,[5],inactive
same,Potency,[6],inactive
CCCCCCCCCCOC(=O)c1ccccc1C(=O)OCCCCCCCC,Potency,[1],inactive
same,Potency,[2],inactive
same,Potency,[3],inactive
same,Potency,[4],inactive
same,Potency,[5],inactive
same,Potency,[7],inactive
same,Potency,[8],inactive
same,Potency,[9],inactive
C=C(C)C(=O)OCCCCCCCCCC,Potency,[1],inactive
same,Potency,[2],inactive
same,Potency,[3],inactive
same,Potency,[4],inactive
same,Potency,[10],inactive
same,Potency,[6],inactive
same,Potency,[7],inactive
Cc1c(C)c2c(c(C)c1OC(=O)c1cccnc1)CC[C@@](C)(CCC[C@H](C)CCC[C@H](C)CCCC(C)C)O2,Potency,[1],inactive
same,Potency,[2],inactive
same,Potency,[3],inactive
same,Potency,[4],inactive
same,Potency,[5],inactive
same,Potency,[6],inactive
same,Potency,[7],inactive
same,Potency,[8],inactive
same,Potency,[9],inactive
O=[N+]([O-])c1ccc(F)c(Cl)c1,Potency,[1],inactive
same,Potency,[2],inactive
same,Potency,[3],inactive
same,Potency,[4],inactive
same,Potency,[10],inactive
same,Potency,[6],inactive
same,Potency,[7],inactive
CC(C)(C)CC(C)(C)c1ccc(Nc2ccc(C(C)(C)CC(C)(C)C)cc2)cc1,"activity change, negative = cytotoxicity",[1],3.33% [at 8.47 µM]
same,activation,[2],-2.79% [at 8.47 µM]
same,"viability change, negative = cytotoxic",[3],-11.3% [at 8.47 µM]
same,activation,[4],0.247% [at 7.08 µM]
same,"activity change, negative = cytotoxicity",[5],-4.03% [at 5.95 µM]
same,activation,[6],-4.99% [at 8.36 µM]
same,"viability change, negative = cytotoxic",[7],7.42% [at 8.36 µM]
same,"activity change, negative = cytotoxicity",[8],7.93% [at 5.95 µM]
same,activation,[9],0.375% [at 5.95 µM]
C=CC(C)(CCC=C(C)C)OC=O (stereo unspecified),Potency,[1],inactive
same,Potency,[2],inactive
same,Potency,[3],inactive
same,Potency,[4],inactive
same,Potency,[10],inactive
same,Potency,[7],inactive
same,Potency,[8],inactive
same,Potency,[9],inactive
OC1CCC(C2CCCCC2)CC1 (stereo unspecified),Potency,[1],inactive
same,Potency,[2],inactive
same,Potency,[3],inactive
same,Potency,[4],inactive
same,Potency,[5],inactive
same,Potency,[7],inactive
same,Potency,[8],inactive
same,Potency,[9],inactive
O=S(=O)(O)c1ccc(N=Nc2c(O)ccc3ccccc23)cc1,Potency,[1],17.2 µM (active)
same,Potency,[2],27.3 µM (active)
same,Potency,[3],24.3 µM (active)
same,Potency,[4],inactive
same,Potency,[10],inactive
same,Potency,[5],inactive
same,Potency,[9],inactive
CCO[C@@H]1O[C@H](C(COCc2ccccc2)OCc2ccccc2)[C@H](OCc2ccccc2)[C@H]1O (stereo partly specified),Potency,[1],inactive
same,Potency,[2],inactive
same,Potency,[3],inactive
same,Potency,[4],inactive
same,Potency,[5],inactive
same,Potency,[7],inactive
same,Potency,[8],inactive
same,Potency,[9],inactive
CC1(C)CCC[C@]2(C)[C@H]3CCO[C@]3(C)CC[C@@H]12,Potency,[1],inactive
same,Potency,[2],inactive
same,Potency,[3],inactive
same,Potency,[4],inactive
same,Potency,[5],inactive
same,Potency,[6],inactive
same,Potency,[7],inactive
same,Potency,[8],inactive
same,Potency,[9],inactive
O=[N+]([O-])c1ccc(O)cc1C(F)(F)F,Potency,[1],68.6 µM (active)
same,Potency,[2],inactive
same,Potency,[3],61.1 µM (active)
same,Potency,[4],inactive
same,Potency,[10],inactive
same,Potency,[9],inactive
CCOc1ccc2ccccc2c1C(=O)N[C@@H]1C(=O)N2[C@@H]1SC(C)(C)[C@@H]2C(=O)O,Potency,[1],inactive
same,Potency,[2],inactive
same,Potency,[3],inactive
same,Potency,[4],inactive
same,Potency,[5],inactive
same,Potency,[6],4.73 µM (active)
same,Potency,[7],inactive
same,Potency,[8],inactive
